Five compounds from PubChem BioAssay can be followed below.

Assay [1] concerns Plasmodium falciparum Sir2 (PF13_0152, Sir2A). The assay can be described thus: Plasmodium falciparum Sir2A binding compounds – biochemical, small-molecule microarray, 635 nm fluorescence, primary screen (AID 1098).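 Note: score merges spot fluorescence intensity with its signal-to-noise ratio.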 To be noted: fluorescence 635 nm, higher = more signal.
Assay [2] can be described thus: probe aDKK1 binding to arrayed compounds – biochemical, biotinylated probe, 635/667 nm fluorescence, primary screen (AID 1099).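 Note: score merges 667nm spot fluorescence with signal to noise across triplicate slides.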 The note with it: small-molecule microarray, higher = more signal.
Assay [3] in a line: probe aCHRDL2 binding to arrayed compounds – biochemical, biotinylated probe, 635/667 nm fluorescence, primary screen (AID 1100). To be noted: small-molecule microarray, higher = more signal.
Assay [4] in a line: change in splice reporter luminescence, either direction, cell-based, HEK293, spliceosome inhibition project, primary screen (AID 1101).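 Note: HEK293 cells carrying a splicing-competent luciferase reporter gene; test concentration not given here.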 The note with it: HEK293 splicing luciferase reporter, 24 h, higher = more signal, called active from +8 up or from −8 down. On the technique in general: Reporter assays use an easily measured gene product as a stand-in for the process of interest.

Assay [5] has as its target Fibroblast growth factor 10 (Homo sapiens) (UniProt O15520). The assay can be described thus: compounds binding fibroblast growth factor 10 – biochemical, small-molecule microarray, 635 nm fluorescence, primary screen (AID 1102). The note with it: FGF10 binding, fluorescence 635 nm, higher = more signal.
Assay [6] concerns glycogen synthase kinase-3 (GSK3A per assay name; protocol says GSK3B). The assay can be described thus: compounds binding glycogen synthase kinase-3 – biochemical, small-molecule microarray, 635 nm fluorescence, GSK3A, primary screen (AID 1103). Note: the record names both GSK3A and GSK3B. To be noted: fluorescence 635 nm, higher = more signal.
Assay [7] concerns the target Epidermal growth factor receptor (Homo sapiens) (UniProt P00533). The assay can be described thus: compounds binding epidermal growth factor receptor – biochemical, small-molecule microarray, 635 nm fluorescence, primary screen (AID 1104).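 Note: score merges 667 nm emission intensity with spot signal to noise over triplicate slides.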 To be noted: EGFR binding, higher = more signal.
Assay [8] addresses Follistatin-related protein 3 (Homo sapiens) (UniProt O95633). The assay can be described thus: compounds binding follistatin-related protein 3 – biochemical, small-molecule microarray, 635 nm fluorescence, primary screen (AID 1105).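 Note: score merges emission near 667 nm and signal to noise per printed spot across three slides.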 To be noted: FSTL3 binding, higher = more signal.
Assay [9] deals with Dickkopf-related protein 1 (Homo sapiens) (UniProt O94907). The assay can be described thus: small molecules binding DKK1 protein – biochemical, small-molecule microarray, 635 nm fluorescence scan, primary screen (AID 1106).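 Note: score merges emission near 667 nm with signal to noise over three replicate slides.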 The note with it: higher = more signal.
Dickkopf-related protein 1 (Homo sapiens), sequence (O94907 whole entry, looked up): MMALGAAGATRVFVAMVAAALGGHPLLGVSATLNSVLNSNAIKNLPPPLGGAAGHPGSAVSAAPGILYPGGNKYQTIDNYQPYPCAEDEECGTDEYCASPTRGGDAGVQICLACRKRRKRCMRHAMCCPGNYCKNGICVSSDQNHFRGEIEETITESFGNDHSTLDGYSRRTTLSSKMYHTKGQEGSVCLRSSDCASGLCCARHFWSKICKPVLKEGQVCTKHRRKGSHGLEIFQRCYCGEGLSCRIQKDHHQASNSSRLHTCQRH
The test system of assay [10] is Inhibin beta A chain (activin A). The assay can be described thus: small molecules binding activin A – biochemical, small-molecule microarray, 635 nm fluorescence scan, primary screen (AID 1107).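 Note: mouse activin A protein probed at 4.33 µg/mL on printed slides; score merges bound-protein fluorescence near 667 nm with spot signal-to-noise.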 The note with it: INHBA, higher = more signal.
Assay [11] has as its system Human papillomavirus type 1a protein E7 (residues 44-93). The assay can be described thus: small molecules binding HPV E7 44-93 – biochemical, small-molecule microarray, residues 44-93, 635 nm fluorescence, primary screen (AID 1108).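 Note: E7 fragment applied at 1 µg/mL in TBST for 1 h at 4 C; score combines spot fluorescence with its signal to noise ratio.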 To be noted: fluorescence 635 nm, higher = more signal.
The nature of assay [12]: hepatitis C replication reporter changes, two-sided – Huh7 cells, luciferase reporter, HCV replication inhibitor project, primary screen (AID 1109).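 Note: huh7 hepatoma cells harbouring a luciferase neomycin HCV replicon reporter; luciferase luminescence as measure of HCV replicon replication; test concentration not given here.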 To be noted: Huh7 HCV replicon luciferase reporter, 48 h; higher = more signal.
Assay [13] has as its target Left-right determination factor 2 (Homo sapiens) (UniProt O00292). The assay can be described thus: small molecules binding LEFTY2 protein – biochemical, small-molecule microarray, 635 nm fluorescence scan, primary screen (AID 1110). To be noted: higher = more signal.
Assay [14] has as its target Calmodulin-1 (Homo sapiens) (UniProt P0DP23). The assay can be described thus: small molecules binding calmodulin-1 with EGTA – biochemical, small-molecule microarray, Cy5-labelled CALM1, profiling panel (AID 1111).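 Note: labelled calmodulin applied in Tris saline Tween buffer holding calcium plus EGTA and DTT.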 The note with it: Cy5-CALM1 binding fluorescence, higher = more signal.
For assay [15] the target is unchanged. The assay can be described thus: small molecules binding Ca-loaded calmodulin-1 – biochemical, small-molecule microarray, Cy5-labelled CALM1, plus calcium, artefact control for SMM control-protein annotation, profiling panel (AID 1112).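 Note: score merges spot fluorescence with signal to noise from triplicate slides.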 To be noted: Cy5-CALM1 binding fluorescence, higher = more signal.
The nature of assay [16]: probe aWnt5a binding to arrayed compounds – biochemical, biotinylated probe, 635/667 nm fluorescence, primary screen (AID 1113).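 Note: score merges 667 nm fluorescence intensity with signal-to-noise per printed feature.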 The note with it: small-molecule microarray, higher = more signal.
Assay [17] can be described thus: probe aShh binding to arrayed compounds – biochemical, biotinylated probe, 635/667 nm fluorescence, primary screen (AID 1114).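 Note: probe is biotin-labelled aShh protein from a stem cell growth factor screen; measures binding of labelled protein to compounds printed on the slide; score merges feature fluorescence at 667 nm with signal-to-noise.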 To be noted: small-molecule microarray, higher = more signal.
Assay [18] can be described thus: probe aNog binding to arrayed compounds – biochemical, biotinylated probe, 635/667 nm fluorescence, primary screen (AID 1115).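 Note: probe is biotinylated aNog protein used at 0.15 µg/mL for 1 h at 4 C; z-score combines 667 nm fluorescence of each spot with its signal to noise.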 To be noted: small-molecule microarray, higher = more signal.
Assay [19] addresses Torsin-1A-interacting protein 1 (Homo sapiens) (UniProt Q5JTV8). The assay can be described thus: compound microarray binding of lysate hLAP1 – cell lysate, small-molecule microarray, COS7 lysate, 635/667 nm fluorescence, primary screen (AID 1116). The note with it: 635 nm fluorescence, higher = more signal.
Assay [20] addresses Alpha-bungarotoxin (Bungarus multicinctus) (UniProt P60615). The assay can be described thus: compounds binding labelled alpha-BTX control protein – biochemical, small-molecule microarray, Alexa647 label, 635/667 nm fluorescence, artefact control for SMM control protein annotation, profiling panel (AID 1117). The note with it: alpha-BTX-A647 binding fluorescence, higher = more signal.

Each structure is given as a SMILES string. Active and inactive are the calls of the source.

Fibroblast growth factor 10 (Homo sapiens), sequence (O15520 whole entry, looked up): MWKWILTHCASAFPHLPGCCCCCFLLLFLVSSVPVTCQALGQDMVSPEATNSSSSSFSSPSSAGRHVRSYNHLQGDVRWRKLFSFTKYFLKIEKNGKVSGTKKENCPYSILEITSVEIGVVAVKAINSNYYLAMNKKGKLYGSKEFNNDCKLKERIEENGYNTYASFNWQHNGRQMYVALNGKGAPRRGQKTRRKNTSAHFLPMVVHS
Epidermal growth factor receptor (Homo sapiens), sequence (P00533 whole entry, looked up): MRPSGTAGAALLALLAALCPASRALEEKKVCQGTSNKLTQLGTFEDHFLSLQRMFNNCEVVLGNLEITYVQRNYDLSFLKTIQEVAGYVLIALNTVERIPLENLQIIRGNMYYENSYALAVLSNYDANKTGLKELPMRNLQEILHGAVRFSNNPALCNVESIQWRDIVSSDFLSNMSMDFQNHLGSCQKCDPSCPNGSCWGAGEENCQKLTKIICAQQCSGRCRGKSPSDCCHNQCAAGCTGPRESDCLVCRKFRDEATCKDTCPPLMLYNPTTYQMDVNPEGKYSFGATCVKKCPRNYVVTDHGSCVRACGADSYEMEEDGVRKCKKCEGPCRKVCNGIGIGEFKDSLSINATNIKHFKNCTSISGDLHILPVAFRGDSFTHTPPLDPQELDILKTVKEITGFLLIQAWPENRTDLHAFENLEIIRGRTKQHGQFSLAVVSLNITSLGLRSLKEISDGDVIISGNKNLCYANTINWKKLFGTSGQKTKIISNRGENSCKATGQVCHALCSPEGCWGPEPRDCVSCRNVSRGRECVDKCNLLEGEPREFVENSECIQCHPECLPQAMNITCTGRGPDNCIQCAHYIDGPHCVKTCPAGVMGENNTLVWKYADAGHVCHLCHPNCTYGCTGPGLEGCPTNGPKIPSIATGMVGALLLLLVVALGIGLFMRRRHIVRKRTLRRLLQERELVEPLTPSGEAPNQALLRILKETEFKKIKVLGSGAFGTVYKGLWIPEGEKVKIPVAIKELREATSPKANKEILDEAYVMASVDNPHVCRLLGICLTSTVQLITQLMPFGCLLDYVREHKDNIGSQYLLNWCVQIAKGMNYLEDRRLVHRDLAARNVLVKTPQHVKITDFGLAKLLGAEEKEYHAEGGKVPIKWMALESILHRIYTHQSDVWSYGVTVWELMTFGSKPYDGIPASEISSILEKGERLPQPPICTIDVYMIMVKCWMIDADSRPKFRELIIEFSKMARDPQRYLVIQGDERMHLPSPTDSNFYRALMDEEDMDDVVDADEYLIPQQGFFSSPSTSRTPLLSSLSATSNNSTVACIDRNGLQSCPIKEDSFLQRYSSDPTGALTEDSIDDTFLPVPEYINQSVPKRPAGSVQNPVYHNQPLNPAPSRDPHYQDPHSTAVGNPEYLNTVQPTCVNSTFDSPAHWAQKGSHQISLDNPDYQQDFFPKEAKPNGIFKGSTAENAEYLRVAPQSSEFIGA
Torsin-1A-interacting protein 1 (Homo sapiens), sequence (Q5JTV8 whole entry, looked up): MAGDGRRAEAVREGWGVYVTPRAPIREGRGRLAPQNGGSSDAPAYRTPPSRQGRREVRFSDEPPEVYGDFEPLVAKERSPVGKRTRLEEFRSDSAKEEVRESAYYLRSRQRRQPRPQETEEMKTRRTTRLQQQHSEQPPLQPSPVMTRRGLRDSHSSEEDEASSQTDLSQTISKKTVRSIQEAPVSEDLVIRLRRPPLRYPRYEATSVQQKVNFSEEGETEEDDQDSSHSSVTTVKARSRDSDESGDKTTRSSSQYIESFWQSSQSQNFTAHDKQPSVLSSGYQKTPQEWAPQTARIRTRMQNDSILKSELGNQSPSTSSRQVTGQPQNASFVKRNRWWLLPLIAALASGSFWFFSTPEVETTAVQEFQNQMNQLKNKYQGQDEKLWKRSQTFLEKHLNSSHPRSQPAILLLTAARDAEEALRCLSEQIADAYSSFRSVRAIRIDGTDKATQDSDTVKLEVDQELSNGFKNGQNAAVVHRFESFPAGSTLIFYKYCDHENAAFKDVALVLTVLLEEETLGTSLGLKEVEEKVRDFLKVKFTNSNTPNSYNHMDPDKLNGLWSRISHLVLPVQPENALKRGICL
Left-right determination factor 2 (Homo sapiens), sequence (O00292 whole entry, looked up): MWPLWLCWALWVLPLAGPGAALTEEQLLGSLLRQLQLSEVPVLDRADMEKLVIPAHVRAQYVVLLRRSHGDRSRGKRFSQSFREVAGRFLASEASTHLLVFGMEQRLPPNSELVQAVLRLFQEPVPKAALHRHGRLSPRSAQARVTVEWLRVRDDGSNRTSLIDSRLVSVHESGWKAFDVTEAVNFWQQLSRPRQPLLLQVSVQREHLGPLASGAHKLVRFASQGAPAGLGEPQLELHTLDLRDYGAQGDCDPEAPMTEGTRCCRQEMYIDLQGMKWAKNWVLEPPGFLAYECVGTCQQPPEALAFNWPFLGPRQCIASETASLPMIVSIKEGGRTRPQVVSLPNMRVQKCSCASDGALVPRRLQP
Follistatin-related protein 3 (Homo sapiens), sequence (O95633 whole entry, looked up): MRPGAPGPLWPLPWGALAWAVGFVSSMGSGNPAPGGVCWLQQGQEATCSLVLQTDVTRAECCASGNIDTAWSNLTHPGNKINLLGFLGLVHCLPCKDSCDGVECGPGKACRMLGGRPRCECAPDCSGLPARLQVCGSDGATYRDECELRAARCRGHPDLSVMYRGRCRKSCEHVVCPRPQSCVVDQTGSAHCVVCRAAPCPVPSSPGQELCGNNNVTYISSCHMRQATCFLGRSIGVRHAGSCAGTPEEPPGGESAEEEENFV
Alpha-bungarotoxin (Bungarus multicinctus), sequence (P60615 whole entry, looked up): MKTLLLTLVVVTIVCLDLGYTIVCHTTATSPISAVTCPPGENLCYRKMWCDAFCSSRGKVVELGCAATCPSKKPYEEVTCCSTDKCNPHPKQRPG

On to `COc1ccccc1CN1C(=O)c2ccccc2[C@@H](C(=O)NCC(F)(F)F)[C@@H]1c1ccc(CO)cc1`, for which the composite z-score was 1.68 in [1]; -0.139 in [2]; 0.245 in [3]; 0.956 in [5]; 0.715 in assay [6]; 0.0304 in [7]. Moreover, the composite z-score in [8] is 0.941; in assay [9], 0.0666; in [10], 0.218; in [11] it was 1.44; in [13], -0.155; in [14], 0.313. In addition, the composite z-score in assay [15] was 0.229; in assay [16] it was -0.107; in [17], 0.0446; in [18], -0.425; in [19], 0.488; in [20] it was 0.472. Besides, the values for the z-score in assay [4] and in [12] were -0.14 (inactive) and -1.26, respectively.

For the compound `CC(C)=CCCC(C)=CCON=C1[C@H]2CCn3c(=O)n(Cc4cc5c(cc4Cl)OCO5)c(=O)n3[C@H]2[C@H](O)[C@@H]2O[C@H]12`, the composite z-score in assay [1] is 0.398; in [2], -0.277; in assay [3], -0.248; in assay [5], 0.427; in assay [6] it was 0.173; in [7], 0.984. For the same compound, the composite z-score in assay [8] was 0.677; in [9], 0.472; in [10], 1.27; in assay [11], -0.118; in assay [13], 0.463; in assay [14], -0.175. Moreover, the composite z-score was -0.591 in assay [15]; 0.0388 in [16]; -0.138 in assay [17]; -0.181 in assay [18]; 0.989 in assay [19]; -0.112 in assay [20]. For the same compound, the figures for the z-score in assay [4] and in assay [12] were -0.696 (inactive) and -0.78, respectively.

In the case of `Cc1cc2c(nc1C)CCCN2CC(C)ON=C1[C@H]2CCn3c(=O)n(-c4ccccc4)c(=O)n3[C@H]2[C@H](O)[C@@H]2O[C@H]12` (stereo not given in full), the composite z-score in assay [1] is 0.508; in assay [2], -0.013; in assay [3], -0.499; in assay [5], 0.618; in assay [6], 1.1; in assay [7] it was 0.822. The composite z-score is 0.828 in [8]; 0.686 in [9]; 0.693 in [10]; 0.862 in assay [11]; 0.377 in [13]; -0.135 in [14]. Moreover, the composite z-score is -0.458 in assay [15]; -0.0077 in assay [16]; 0.767 in [17]; 0.066 in assay [18]; 0.184 in assay [19]; 0.515 in [20]. The z-score is -0.736 (inactive) in assay [4] and -3.29 in assay [12].

Consider `CCCCCN1CC=CC23O[C@@H]4C=CCOC(=O)[C@@H]4[C@H]2C(=O)N(CCCCCCO)[C@@H]3C1=O` (stereo not given in full), for which the composite z-score is 1.93 in assay [1]; -0.0936 in assay [2]; 0.734 in assay [3]; -0.655 in [5]; -1.08 in assay [6]; -1.31 in assay [7]. In addition, the composite z-score in assay [8] was -1.81; in assay [9], -1.54; in assay [10], -0.395; in [11] it was -0.276; in assay [13] it was -2; in assay [14], -0.284. The composite z-score in assay [15] is 0.168; in [16] it was -0.0417; in assay [17], 0.0796; in assay [18], 0.293; in [19], 1.9; in assay [20], -0.729. Also, the z-score was -0.0127 (inactive) in [4] and 0.417 in assay [12].

With `CC(CCN1CCCCc2nc(C)c(C)cc21)=NOC(C)CN1CCCCc2nc(C)c(C)cc21` (stereo not given), the composite z-score in assay [1] is 1.62; in [2] it was -0.142; in assay [3], -0.595; in assay [5], 1.07; in assay [6], 1.33; in assay [7], 1.58. Moreover, the composite z-score in [8] stood at 1.42; in [9], 1.68; in assay [10], 0.908; in assay [11], 1.41; in assay [13], 1.45; in assay [14], 0.447. Moreover, the composite z-score is -0.788 in assay [15]; -0.096 in [16]; -0.0709 in [17]; -0.0762 in assay [18]; 0.201 in assay [19]; 1.23 in assay [20]. Further, the z-score in assay [4] is 0.127 (inactive); in assay [12], -2.95.
